Records with an inconclusive call do not appear. Entries that show only a call come without a potency. Calls of active or inactive are those of the source. Unless noted, the call rests on the fitted dose curve; in most records, active means well fitted curve in the direction sought with a large enough effect; inconclusive means small, poorly fitted or top-dose-only effect, or another doubt; inactive means no such curve, though single readings can be large; an effect the other way counts as inactive or inconclusive.
Key:
[1] = Cell Viability - Jurkat (AID 426;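 active means dose-dependent loss of cell ATP signal giving a full or clear fitted curve, ranked by lower potency value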;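 further: potency means the concentration at half of the fitted maximal effect; cells exposed to compound for 40 hours at 37 °C before ATP read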); conditions: qHTS
In short: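 Cytotoxicity taken as drop in cellular ATP (CellTiter-Glo luminescence, 20 min room temperature) after 40 hr, 37C treatment of 5000 Jurkat Clone E6-1 cells per well; concentration-response fitted with Hill equation for AC50.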

[2] = Cell Viability - N2a (AID 540); conditions: N2a mouse neuroblastoma cell viability; activity change, negative = cytotoxicity: at 92.2 µM (top of the series); further: nearly all actives have a fitted effect of over 45% in size
In short: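 CellTiter-Glo ATP luminescence, read 20 min after reagent at room temperature, reported viability following 40 h compound treatment at 37 °C. N2a mouse neuroblastoma cells seeded 1500/well; Hill equation gave AC50.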

[3] = Cell Viability - SH-SY5Y (AID 544); conditions: SH-SY5Y neuroblastoma cell viability; viability change, negative = cytotoxic: at 92.2 µM (top of the series);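 further: cells exposed to compound for 40 hours; nearly all actives have a fitted effect of over 55% in size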
In short: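 Cytotoxicity measured via ATP-dependent luciferase luminescence (CellTiter-Glo) following 40 h, 37 °C exposure of 1500 SH-SY5Y cells per well. Concentration-response data were fitted with the standard Hill equation to give AC50.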

[4] = Cellular Toxicity (caspase-3) H-4-II-E (AID 663); conditions: Potency: caspase-3 activation;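 further: cells exposed to compound for 16 hr before readout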
In short: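 Caspase 3/7 activation measured by luminescent aminoluciferin substrate cleavage after 16 hr compound treatment of H-4-II-E cells in complete medium. Increase normalized between DMSO (basal) and 100 uM tamoxifen (100%); Hill-equation AC50 from concentration-response.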

[5] = Cellular Toxicity (caspase-3) NIH 3T3 (AID 666);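 further: caspase signal read after 16 h compound exposure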
In short: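 Caspase-Glo 3/7 luminescence reported caspase activation in 1000 NIH 3T3 cells/well after 16 h compound exposure at 37 C. DMSO set basal and 100 uM tamoxifen set 100% stimulation; concentration-response modeled with the Hill equation for AC50.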

[6] = MultiTox-Fluor Cytotoxicity Assay - LYMP1-001 - Live Cells (AID 947)
[7] = Cell Viability - LYMP2-004 (AID 966); further: nearly all actives have a fitted effect of over 65% in size
In short: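 AC50 values come from Hill modelling of concentration-dependent loss of intracellular ATP, measured by CellTiter-Glo luminescence. Human LYMP2-004 lymphoblastoid cells (2500/well) were exposed to compound for 24 h at 37 C.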

[8] = Cell Viability - LYMP2-019 (AID 973); further: nearly all actives have a fitted effect of over 55% in size
In short: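 AC50 values come from Hill-equation fits of luminescent intracellular ATP (CellTiter-Glo, 30 min, room temperature) following 24 h compound exposure at 37 C. Cells: LYMP2-019 lymphoblastoid line, 2500 per well, in complete culture medium.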

[9] = Cell Viability - LYMP2-025 (AID 976)
In short: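 Cytotoxicity read as loss of intracellular ATP (luciferase luminescence) after 24 h compound treatment at 37 C. Uses LYMP2-025 lymphoblastoid cells in 1536-well format; Hill-equation modelling gives AC50; tetraoctylammonium bromide as positive control.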

[10] = Cell Viability - LYMP2-012 (AID 982);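 further: cellular ATP by luciferase luminescence where a drop means cytotoxicity; cells exposed to compound for one day before reading; nearly all actives have a fitted effect of over 55% in size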
[11] = Cell Viability - LYMP2-014 (AID 983); further: nearly all actives have a fitted effect of over 50% in size
In short: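 Intracellular ATP loss, read by luciferase luminescence, measures acute cytotoxicity after 24 h compound exposure of lymphoblastoid LYMP2-014 cells (2500/well, 37 C). Concentration-response data fitted to the Hill equation for AC50.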

[12] = Cell Viability - LYMP2-016 (AID 984); further: nearly all actives have a fitted effect of over 55% in size
In short: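 qHTS, 1536-well: 2500 LYMP2-016 cells/well, 5 hr 37 C, compound added, 24 hr 37 C, CellTiter-Glo 30 min RT, luminescence. Tetraoctylammonium bromide positive control. AC50 via Hill fit.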

[13] = Cell Viability - LYMP2-018 (AID 985); further: nearly all actives have a fitted effect of over 50% in size
In short: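 Viability read as CellTiter-Glo luminescence (cellular ATP) after 24 hr compound exposure at 37 C of 2500 LYMP2-018 lymphoblastoid cells/well, pre-plated 5 hr. Hill-equation modelling gave AC50.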

[14] = Cell Viability - LYMP2-026 (AID 989); further: nearly all actives have a fitted effect of over 50% in size
In short: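 Cytotoxicity read as ATP-dependent luminescence (CellTiter-Glo, 30 min room temperature) after 24 h compound treatment at 37 C. LYMP2-026 lymphoblastoid line seeded at 2500 cells/well; AC50 derived by standard Hill equation.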

[15] = target: Peroxisome proliferator-activated receptor gamma (Homo sapiens) (UniProt P37231); assay: qHTS assay for small molecule agonists of peroxisome proliferator-activated receptor gamma signaling (AID 588536; active means well fitted curve in the direction sought with a large enough effect in the signal ratio, with a control signal flat, not every such curve was filed as active; the % refers to the signal ratio)
In short: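 Cells were plated and held 6–6.5 h at 37 C, then compounds were added as a titration series. After a further 16 h, CCF4 dye was loaded for 2 h at room temperature and emission at 460/530 nm recorded.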

[16] = qHTS assay for small molecule antagonists of retinoid X receptor alpha signaling (AID 588546); conditions: HEK293T RXRa-UAS-bla, beta-lactamase ratio, antagonist mode; measured here: W530 green channel, cytotoxicity proxy;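 further: cells stimulated with 9-cis-retinoic acid as agonist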
In short: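 Beta-lactamase reporter inhibition, read as CCF4 fluorescence ratio (ex 405, em 460/530 nm) after 2 h at RT. HEK293T UAS-bla cells, 2500/well, were stimulated with 9-cis-RA at 500 or 100 nM final alongside test compound for 18 h at 37 C.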

[17] = target: Thyroid hormone receptor beta (Homo sapiens) (UniProt P10828); assay: qHTS assay for small molecule antagonists of thyroid hormone receptor beta signaling (AID 588547; active means well fitted inhibition curve with a large enough effect in the signal ratio, with a control signal flat, not every such curve was filed as active; the % refers to the signal ratio;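 further: cells stimulated with 0.4 nM T3 agonist during compound exposure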); conditions: TR-UAS-bla HEK293, beta-lactamase ratio, antagonist mode, 18 h
In short: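 Inhibition of T3-driven (0.4nM final) beta-lactamase reporter activity was measured over 0.59 nM to 92 uM compound after 18 h at 37 C. The cells were GripTite HEK293 TR-UAS-bla in charcoal/dextran-stripped serum, with CCF4 ratio read-out and IC50 from Hill fits.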

[18] = target: Nuclear receptor subfamily 1 group I member 2 (Rattus norvegicus) (UniProt Q9R1A7); assay: qHTS assay for small molecule activators of the rat pregnane X receptor (rPXR) signaling pathway (AID 651751; call rule not given here); conditions: rPXR reporter cells, luciferase (One-Glo), 24 h
[19] = target: Tumor necrosis factor (Homo sapiens) (UniProt P01375); assay: qHTS assay to identify small molecules that stimulate Tumor Necrosis Factor-alpha (TNF-alpha) secretion (AID 651757; active means well fitted curve in the direction sought with a large enough effect in the signal ratio; the % refers to the signal ratio)
In short: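 Secreted TNF-alpha quantified by TR-FRET sandwich of two labeled anti-TNF-alpha antibodies, incubated 3 hr at room temperature. Preceded by 17 hr, 37 C compound treatment of THP-1 cells at 3000 cells/well.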

Tumor necrosis factor (Homo sapiens), sequence (P01375 whole entry, looked up): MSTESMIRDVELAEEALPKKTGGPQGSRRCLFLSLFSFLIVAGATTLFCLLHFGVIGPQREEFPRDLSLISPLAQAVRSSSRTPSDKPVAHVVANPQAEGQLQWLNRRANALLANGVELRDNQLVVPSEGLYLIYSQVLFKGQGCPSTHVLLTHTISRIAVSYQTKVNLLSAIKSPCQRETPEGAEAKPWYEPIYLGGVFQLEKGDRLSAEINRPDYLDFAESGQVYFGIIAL
Nuclear receptor subfamily 1 group I member 2 (Rattus norvegicus), sequence (Q9R1A7 whole entry, looked up): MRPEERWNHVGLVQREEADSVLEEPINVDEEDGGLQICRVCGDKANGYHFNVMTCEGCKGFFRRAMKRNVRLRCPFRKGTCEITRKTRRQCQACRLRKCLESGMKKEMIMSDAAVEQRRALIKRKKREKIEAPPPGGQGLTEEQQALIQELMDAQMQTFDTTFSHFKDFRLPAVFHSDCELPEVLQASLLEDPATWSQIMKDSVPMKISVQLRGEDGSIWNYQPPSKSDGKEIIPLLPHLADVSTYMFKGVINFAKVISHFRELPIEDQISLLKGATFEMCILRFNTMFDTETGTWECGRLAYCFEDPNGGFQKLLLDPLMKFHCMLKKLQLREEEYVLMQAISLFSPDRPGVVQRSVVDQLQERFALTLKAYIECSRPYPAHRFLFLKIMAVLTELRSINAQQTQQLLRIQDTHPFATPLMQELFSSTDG
Peroxisome proliferator-activated receptor gamma (Homo sapiens), sequence (P37231 whole entry, looked up): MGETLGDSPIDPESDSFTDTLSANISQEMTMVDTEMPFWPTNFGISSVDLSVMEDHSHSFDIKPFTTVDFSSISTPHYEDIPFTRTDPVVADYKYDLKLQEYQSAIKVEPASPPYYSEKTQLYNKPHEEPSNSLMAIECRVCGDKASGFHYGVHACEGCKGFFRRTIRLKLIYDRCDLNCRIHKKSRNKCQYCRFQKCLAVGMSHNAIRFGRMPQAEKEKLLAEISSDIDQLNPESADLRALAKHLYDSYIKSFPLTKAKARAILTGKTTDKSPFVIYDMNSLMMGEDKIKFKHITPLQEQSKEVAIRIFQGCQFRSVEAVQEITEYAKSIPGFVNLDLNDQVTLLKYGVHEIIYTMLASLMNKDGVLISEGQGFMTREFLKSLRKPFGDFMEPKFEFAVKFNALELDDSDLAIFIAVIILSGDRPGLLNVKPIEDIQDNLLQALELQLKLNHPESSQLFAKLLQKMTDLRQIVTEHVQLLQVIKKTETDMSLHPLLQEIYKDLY
Thyroid hormone receptor beta (Homo sapiens), sequence (P10828 whole entry, looked up): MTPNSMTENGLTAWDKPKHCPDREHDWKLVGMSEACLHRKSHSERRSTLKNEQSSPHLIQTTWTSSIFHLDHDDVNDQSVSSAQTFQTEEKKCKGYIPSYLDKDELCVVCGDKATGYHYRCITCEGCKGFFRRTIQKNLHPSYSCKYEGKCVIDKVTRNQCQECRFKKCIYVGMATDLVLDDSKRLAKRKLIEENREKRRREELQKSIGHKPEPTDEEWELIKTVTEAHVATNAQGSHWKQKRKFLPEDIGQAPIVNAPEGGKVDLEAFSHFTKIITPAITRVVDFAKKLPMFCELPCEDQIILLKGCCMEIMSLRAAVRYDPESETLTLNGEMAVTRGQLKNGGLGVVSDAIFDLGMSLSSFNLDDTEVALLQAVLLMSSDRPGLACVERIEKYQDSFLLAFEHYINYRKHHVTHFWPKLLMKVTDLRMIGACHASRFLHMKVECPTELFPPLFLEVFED

| Compound | Potency [1] | Potency [2] | Potency [3] | Potency [4] | Potency [5] | outcome [6] | Potency [7] | Potency [8] | Potency [9] | Potency [10] | Potency [11] | Potency [12] | Potency [13] | Potency [14] | outcome [15] | max response [16] | activity change % (negative = inhibition) [17] | max response [18] | outcome [19] |
| --- | --- | --- | --- | --- | --- | --- | --- | --- | --- | --- | --- | --- | --- | --- | --- | --- | --- | --- | --- |
| Cc1cc(-c2cc(C)c(N)c(C)c2)cc(C)c1N | > 92 µM (inactive) | inactive | inactive | inactive | inactive | inactive | inactive | inactive | inactive | inactive | inactive | inactive | inactive | inactive | inactive | -0.244% | 5.74% (inactive) | 14.1% (inactive) | – |
| O=C(O)C(Cl)Br (stereo not drawn) | > 92 µM (inactive) | inactive | inactive | inactive | inactive | inactive | inactive | inactive | inactive | inactive | inactive | inactive | inactive | inactive | inactive | -6.53% | 7.08% (inactive) | -1.1% (inactive) | inactive |
| CCCBr | > 92 µM (inactive) | inactive | inactive | – | inactive | inactive | inactive | inactive | inactive | inactive | inactive | inactive | inactive | inactive | inactive | -1.75% | 3.13% (inactive) | -1.34% (inactive) | inactive |
| BrC(Br)Br | > 92 µM (inactive) | inactive | inactive | inactive | inactive | inactive | inactive | inactive | inactive | inactive | inactive | inactive | inactive | inactive | inactive | -5.42% | -8.09% (inactive) | 0.0785% (inactive) | inactive |
| CC(=O)CCC(C)=O | > 92 µM (inactive) | inactive | inactive | inactive | inactive | inactive | inactive | inactive | inactive | inactive | inactive | inactive | inactive | inactive | inactive | -1.17% | 15% (inactive) | -1.31% (inactive) | inactive |

— PubChem BioAssay (NCATS)
